# Hsp90 block – tumor Hsp90 inhibitors, primary screen, cell lysate, fluorescence polarization, NCI-N417 lysate; Cy3B-geldanamycin FP displacement; inhibition, % at 30 µM; Heat shock protein HSP 90-alpha (Homo sapiens), P07900; 64,000 tested, 0.35% active;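 active means inhibition above 50%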;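 further: 0% = tracer plus lysate wells and 100% = tracer alone without lysate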
# DUSP1 inh – MKP-1 phosphatase inhibitors, primary screen, biochemical, in vitro; Dual specificity protein phosphatase 1 (Homo sapiens), P28562; inhibition, %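 (compounds tested at a single concentration somewhere between 10 and 100 µM)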; 65,000 tested, 0.15% active; recombinant MKP-1, OMFP hydrolysis fluorescence;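 active means inhibition above about 50%, limit read from the data; inconclusive means inhibition over screen mean plus 3 SD, below that limit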;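 further: 0% = DMSO max control wells and 100% = wells with enzyme stopped by NaOH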
# Target sequence (P28562 whole entry, looked up): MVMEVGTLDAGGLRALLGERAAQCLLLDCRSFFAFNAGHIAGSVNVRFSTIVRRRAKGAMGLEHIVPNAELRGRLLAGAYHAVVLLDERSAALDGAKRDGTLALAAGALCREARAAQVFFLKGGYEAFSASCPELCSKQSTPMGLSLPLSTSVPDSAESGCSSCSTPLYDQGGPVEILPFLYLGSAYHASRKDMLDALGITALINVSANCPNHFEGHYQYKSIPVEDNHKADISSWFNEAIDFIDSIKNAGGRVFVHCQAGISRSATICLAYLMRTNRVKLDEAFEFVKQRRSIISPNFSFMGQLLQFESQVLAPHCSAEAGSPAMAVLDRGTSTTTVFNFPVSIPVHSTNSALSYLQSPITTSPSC
# HePTP inhibitor – inhibitors of human HePTP phosphatase, primary screen, biochemical, absorbance, leukemia target | recombinant HePTP phosphatase activity, OD absorbance | inhibition, % at 20 µM | 110,000 tested, 0.64% active | AID 521, 2006; in the data active means inhibition above about 50%; inconclusive means no clear call, values can overlap the other calls;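 further: plate controls were vehicle for no effect and reference inhibitor for full effect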
# BAP1 block – inhibitors of BAP1 deubiquitinase, primary screen, biochemical, Ub-AMC fluorescence, kinetic | Ubiquitin carboxyl-terminal hydrolase BAP1 (Homo sapiens), Q92560 | recombinant BAP1, Ub-AMC hydrolysis fluorescence kinetic; stronger effect = lower value | calls only at 20 µM | 72,000 tested, 0.48% active | AID 436, 2006;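 active means activity remaining at or below 50% of control, provided the compound also passes the data quality filters; inactive means the rest, including low values that fail the filters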;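 further: 100% = DMSO wells rate and 0% = substrate alone blank rate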
# Cdc25B block – inhibitors of Cdc25B phosphatase catalytic domain, primary screen, biochemical, OMFP fluorescence. M-phase inducer phosphatase 2 (Homo sapiens), P30305. recombinant Cdc25B, OMFP fluorescence Ex485/Em525. inhibition, %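 (compounds tested at 10 µM final in the well)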. 65,000 tested, 0.1% active. AID 368, 2006; in the data active means inhibition above about 50%
# Redox 05 DTT – redox cycling H2O2 generation, 0.5 mM DTT, dose response, artefact control, biochemical, Cdc25B catalytic domain | shares compounds with Cdc25B block | cell-free redox cycling H2O2 generation | EC50, µM | 30 tested, 50% active; in the data active means EC50 below about 30 µM
# Redox H2O2 1DTT – redox cycling H2O2 generation, 1 mM DTT, dose response, artefact control, biochemical, 1.0 mM DTT, Cdc25B catalytic domain; EC50, µM; 30 tested, under 10 active; cell-free redox cycling H2O2 generation; shares compounds with Cdc25B block; in the data active means EC50 below about 50 µM
# Redox H2O2 – redox cycling hydrogen peroxide production, dose response, artefact control, biochemical, probe assessment; shares compounds with DUSP1 inh; Redox cycling H2O2 generation, DTT, phenol red/HRP; EC50, µM; 60 tested, under 10 active; call rule not given here
# BAP1 inh conf – BAP1 deubiquitinase inhibitors, hit retest, confirmation, orthogonal assay, biochemical, Ub-ethyl ester substrate, HPLC readout. % of control activity, % at 20 µM. 310 tested, 8% active. AID 753, 2007. shares compounds with BAP1 block. purified BAP1, Ub-ethyl ester hydrolysis; stronger effect = lower value;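 active means percent of control activity at or below 60%; inconclusive means HPLC trace unusable from injection failure or solvent front hiding peaks; inactive means the rest, plus ubiquitin peak ratio over a set limit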
# * marks the source's active call; other numbers are inactive results; i = inactive; u = inconclusive; x = not tested or not shown; + = active, no number. An excerpt weighted towards active compounds, which were near 1.1% of everything screened.
SMILES,Hsp90 block,DUSP1 inh,HePTP inhibitor,BAP1 block,Cdc25B block,Redox H2O2,others
CCC(=Nc1ccc2c(c1)CCC2)c1c(O)n(C2CCCCC2)c(=O)[nH]c1=O,-5,-30,-7,+,-1,x,BAP1 inh conf=84
O=c1c2ccccc2nc(/C=C/c2cccc([N+](=O)[O-])c2)n1-c1ccccc1O,x,x,10,x,x,x,
CCCCOCCCn1c(N)c(C(=O)OCCOC)c2nc3ccccc3nc21,-2,-14,8,x,30,x,
O=c1[nH]c2ccccc2c(=O)n1-c1ccccc1,x,x,-3,x,x,x,
CCc1nc2ccccc2c(=O)n1-c1cccc(O)c1,x,x,-3,x,x,x,
COCCCn1c(N)c(C(=O)NCCC(C)C)c2nc3ccccc3nc21,-11,55*,0,i,5,>50,
O=C1C=Cc2ccccc2C1=O,x,94*,x,x,99*,>50,Redox 05 DTT=26*;Redox H2O2 1DTT=>50
Cc1nc2cc(-c3cccc(F)c3)nn2c(C)c1CCC(=O)N1CCC2(CC1)OCCO2,-5,60*,1,i,-6,>50,
COc1ccc(CNCCc2cccc(F)c2)c(OC)c1C,x,x,x,i,x,x,
CCn1nc(-c2cccs2)nc2c(=O)n(C)c(=O)nc1-2,98*,104*,u,+,101*,14*,Redox 05 DTT=0.65*;Redox H2O2 1DTT=1*;BAP1 inh conf=94

# Compound activity as filed in PubChem.
